Source: PubChem BioAssay (NCI)
The panel holds about 79,000 compounds, 15% with a hit somewhere; the sample as a whole holds those more often. Active and inactive are the calls of the source. Rule as the data show it: active = growth inhibition above about 70%; inactive = the rest.

test: NCI Yeast Anticancer Drug Screen. Data for the wt1 strain (AID 149);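 also: 0% = growth of vehicle-treated wt1 cultures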; conditions: S. cerevisiae wt1 strain (SPY 50644) growth inhibition; at 33.0 µM; active compounds read high
Summary of the method: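 Vehicle-normalised growth inhibition; strain wt1; compound exposure.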

| Structure (SMILES) | growth inhibition |
| --- | --- |
| O=CC=C(c1ccccc1)c1ccccc1 | 10% (inactive) |
| FC(F)(F)c1nc2nc(Cl)c(Cl)nc2n1CCCN1CCOCC1 | 12% (inactive) |
| BrCC[P+](c1ccccc1)(c1ccccc1)c1ccccc1 | 96% (active) |
| N#CSc1ccc(S(N)(=O)=O)cc1 | -9% (inactive) |
| O=[N+]([O-])c1ccc2nc3ccccc3cc2c1 | 21% (inactive) |
| O=C(NC(Nc1ccc(F)c(Cl)c1)(C(F)(F)F)C(F)(F)F)C(C(F)(F)F)C(F)(F)F | 96% (active) |
| O=C(/C=C\c1ccc(Cl)cc1Cl)c1cccs1 | -6% (inactive) |
| O=C(NCCCCNCCCNC(=O)c1cc(-c2ccccc2)nc2ccccc12)c1cc(-c2ccccc2)nc2ccccc12 | 5% (inactive) |
| NC(=NCc1ccccc1)N/N=C\c1ccnc2ccccc12 | 0% (inactive) |
| CCCCN(CCCC)CCSc1ccc(Cl)cc1 | 31% (inactive) |
| COc1cc(C2C3=C(COC3=O)Oc3cc4c(cc32)OCO4)ccc1O (stereo not drawn) | -5% (inactive) |
| C#CCCCc1ccccc1 | -9% (inactive) |
| CCc1ccc(NS(=O)(=O)c2ccccc2)c([N+](=O)[O-])c1 | 5% (inactive) |
| COc1ccc(C2c3cc4c(cc3OC(C)(O)C2C)OCO4)c(OC)c1 (stereo not drawn) | -2% (inactive) |
| COC(=O)c1ccc(CCC2=CC(=O)C(Br)=CC2=O)cc1 | 12% (inactive) |
| NNC(=O)CCc1ccc2ccc3ccccc3c2c1 | 3% (inactive) |
| Cn1c2ccccc2c(=O)c2cc(NC(=O)CCCCC(=O)Nc3ccc4c(c3)c(=O)c3ccccc3n4C)ccc21 | 4% (inactive) |
| CC(CC(C)(C)[N+](C)(C)C)[N+](C)(C)C (stereo not drawn) | -3% (inactive) |
| CC1CCN(CCC(=O)c2ccc(Cl)cc2)CC1 | 7% (inactive) |
| CCCCCCCCCCCCCCC(C(=O)[O-])[n+]1ccccc1 (stereo not drawn) | -6% (inactive) |

| Structure (SMILES) | growth inhibition |
| --- | --- |
| CNC1C(OC2C(OC3C(O)C(O)C(N=C(N)N)C(O)C3N=C(N)N)OC(C)C2(O)CO)OC(CO)C(O)C1O (stereo not drawn) | 10% (inactive) |
| O=C(O)c1ccccc1-c1ccccc1C(=O)Nc1ccc2c(c1)Cc1ccccc1-2 | 47% (inactive) |
| O=[N+]([O-])c1cccc2nc3ccccc3c(NCCCN3CCOCC3)c12 | 97% (active) |
| C=CC(C)(O)CCC1C(=C)C(O)CC2C(C)(C)CCCC12C (stereo not drawn) | -11% (inactive) |
| CN1c2ccc(Cl)cc2C(=O)NC1c1ccc([N+](=O)[O-])s1 (stereo not drawn) | 92% (active) |
| [O-][n+]1c2ccc(O)cc2nc2ccc(Br)cc21 | 45% (inactive) |
| O=C1c2ccccc2-c2nc3ccccc3nc21 | 33% (inactive) |
| CCCCN1C(=O)N(c2ccc(OCC)cc2)C2N(CCCC)C1C(C)(C)C2(C)C (stereo not drawn) | 19% (inactive) |
| CO[C@H]1C[C@](C)(O)Cc2cc3c(c(O)c21)C(=O)c1c(O)cc2c(c1C3=O)O[C@@H]1O[C@@]2(C)[C@H](O)[C@@H](N(C)C)[C@@H]1O | -44% (inactive) |
| COc1cc2c(cc1[N+](=O)[O-])C(=O)C(Br)(Br)CCC2 | 99% (active) |
| O=C1OC(CCl)CN1/N=C/c1ccc([N+](=O)[O-])o1 (stereo not drawn) | 21% (inactive) |
| CN(C)CCOc1ccc2c(c1)C/C(=C/c1ncc([N+](=O)[O-])n1C)C2=O | 21% (inactive) |
| CCCCCCCCCCCCCCCCCCN(C)CC(COP(=O)([O-])OCC[N+](C)(C)C)OC (stereo not drawn) | 99% (active) |
| CC(C)c1ccccc1NC(=O)/C(Cl)=C(\Cl)C(=O)O | 1% (inactive) |
| O=[N+]([O-])C(=C(Sc1ccccc1)Sc1ccccc1)C(Cl)=C(Cl)Cl | 36% (inactive) |
| C(=C\c1ccccc1)/COc1ccccc1C(N1CCOCC1)n1nc2ccccc2n1 (stereo not drawn) | 88% (active) |
| O=C1C(Nc2ccccc2)=C(Oc2ccccc2)C(=O)c2ccccc21 | -4% (inactive) |
| CCN(CC)CCN1C(=O)c2cccc3cc(OC)cc(c23)C1=O | -7% (inactive) |
| CN(C)Cc1cc(N=Nc2ccc(Cl)cc2)cc(CN(C)C)c1O | 12% (inactive) |

same assay, conditions: S. cerevisiae wt1 strain (SPY 50644) growth inhibition; at 100.0 µM; active compounds read high

| Structure (SMILES) | growth inhibition |
| --- | --- |
| O=CC=C(c1ccccc1)c1ccccc1 | 98% (active) |
| FC(F)(F)c1nc2nc(Cl)c(Cl)nc2n1CCCN1CCOCC1 | 18% (inactive) |
| BrCC[P+](c1ccccc1)(c1ccccc1)c1ccccc1 | 98% (active) |
| N#CSc1ccc(S(N)(=O)=O)cc1 | 53% (inactive) |
| O=[N+]([O-])c1ccc2nc3ccccc3cc2c1 | 81% (active) |
| O=C(NC(Nc1ccc(F)c(Cl)c1)(C(F)(F)F)C(F)(F)F)C(C(F)(F)F)C(F)(F)F | 98% (active) |
| O=C(/C=C\c1ccc(Cl)cc1Cl)c1cccs1 | -7% (inactive) |
| O=C(NCCCCNCCCNC(=O)c1cc(-c2ccccc2)nc2ccccc12)c1cc(-c2ccccc2)nc2ccccc12 | 91% (active) |
| NC(=NCc1ccccc1)N/N=C\c1ccnc2ccccc12 | 2% (inactive) |
| CCCCN(CCCC)CCSc1ccc(Cl)cc1 | 93% (active) |
| COc1cc(C2C3=C(COC3=O)Oc3cc4c(cc32)OCO4)ccc1O (stereo not drawn) | 31% (inactive) |
| C#CCCCc1ccccc1 | 57% (inactive) |
| CCc1ccc(NS(=O)(=O)c2ccccc2)c([N+](=O)[O-])c1 | 46% (inactive) |
| COc1ccc(C2c3cc4c(cc3OC(C)(O)C2C)OCO4)c(OC)c1 (stereo not drawn) | 83% (active) |
| COC(=O)c1ccc(CCC2=CC(=O)C(Br)=CC2=O)cc1 | 28% (inactive) |
| NNC(=O)CCc1ccc2ccc3ccccc3c2c1 | 18% (inactive) |
| Cn1c2ccccc2c(=O)c2cc(NC(=O)CCCCC(=O)Nc3ccc4c(c3)c(=O)c3ccccc3n4C)ccc21 | 20% (inactive) |
| CC(CC(C)(C)[N+](C)(C)C)[N+](C)(C)C (stereo not drawn) | 0% (inactive) |
| CC1CCN(CCC(=O)c2ccc(Cl)cc2)CC1 | 16% (inactive) |
| CCCCCCCCCCCCCCC(C(=O)[O-])[n+]1ccccc1 (stereo not drawn) | 6% (inactive) |

| Structure (SMILES) | growth inhibition |
| --- | --- |
| CNC1C(OC2C(OC3C(O)C(O)C(N=C(N)N)C(O)C3N=C(N)N)OC(C)C2(O)CO)OC(CO)C(O)C1O (stereo not drawn) | -4% (inactive) |
| O=C(O)c1ccccc1-c1ccccc1C(=O)Nc1ccc2c(c1)Cc1ccccc1-2 | 90% (active) |
| O=[N+]([O-])c1cccc2nc3ccccc3c(NCCCN3CCOCC3)c12 | 98% (active) |
| C=CC(C)(O)CCC1C(=C)C(O)CC2C(C)(C)CCCC12C (stereo not drawn) | 69% (inactive) |
| CN1c2ccc(Cl)cc2C(=O)NC1c1ccc([N+](=O)[O-])s1 (stereo not drawn) | 96% (active) |
| [O-][n+]1c2ccc(O)cc2nc2ccc(Br)cc21 | 67% (inactive) |
| O=C1c2ccccc2-c2nc3ccccc3nc21 | 66% (inactive) |
| CCCCN1C(=O)N(c2ccc(OCC)cc2)C2N(CCCC)C1C(C)(C)C2(C)C (stereo not drawn) | 52% (inactive) |
| CO[C@H]1C[C@](C)(O)Cc2cc3c(c(O)c21)C(=O)c1c(O)cc2c(c1C3=O)O[C@@H]1O[C@@]2(C)[C@H](O)[C@@H](N(C)C)[C@@H]1O | -37% (inactive) |
| COc1cc2c(cc1[N+](=O)[O-])C(=O)C(Br)(Br)CCC2 | 98% (active) |
| O=C1OC(CCl)CN1/N=C/c1ccc([N+](=O)[O-])o1 (stereo not drawn) | 54% (inactive) |
| CN(C)CCOc1ccc2c(c1)C/C(=C/c1ncc([N+](=O)[O-])n1C)C2=O | 39% (inactive) |
| CCCCCCCCCCCCCCCCCCN(C)CC(COP(=O)([O-])OCC[N+](C)(C)C)OC (stereo not drawn) | 99% (active) |
| CC(C)c1ccccc1NC(=O)/C(Cl)=C(\Cl)C(=O)O | 59% (inactive) |
| O=[N+]([O-])C(=C(Sc1ccccc1)Sc1ccccc1)C(Cl)=C(Cl)Cl | 41% (inactive) |
| C(=C\c1ccccc1)/COc1ccccc1C(N1CCOCC1)n1nc2ccccc2n1 (stereo not drawn) | 98% (active) |
| O=C1C(Nc2ccccc2)=C(Oc2ccccc2)C(=O)c2ccccc21 | 14% (inactive) |
| CCN(CC)CCN1C(=O)c2cccc3cc(OC)cc(c23)C1=O | -1% (inactive) |
| CN(C)Cc1cc(N=Nc2ccc(Cl)cc2)cc(CN(C)C)c1O | 63% (inactive) |
